One may read the inhibition as the relative decrease from the control value, in per cent.

Out of some 360,000 compounds screened, about 680 (0.19%) were called active. The entries come from a sample that favours actives as a whole. Unmarked numbers belong to inactive results. No stated cut-off is given here; in the data, active means inhibition above about 25%; inactive means the rest.

Sequence of Arf-GAP with SH3 domain, ANK repeat and PH domain-containing protein 1 (Homo sapiens) (Q9ULH1 325-724 limits assumed): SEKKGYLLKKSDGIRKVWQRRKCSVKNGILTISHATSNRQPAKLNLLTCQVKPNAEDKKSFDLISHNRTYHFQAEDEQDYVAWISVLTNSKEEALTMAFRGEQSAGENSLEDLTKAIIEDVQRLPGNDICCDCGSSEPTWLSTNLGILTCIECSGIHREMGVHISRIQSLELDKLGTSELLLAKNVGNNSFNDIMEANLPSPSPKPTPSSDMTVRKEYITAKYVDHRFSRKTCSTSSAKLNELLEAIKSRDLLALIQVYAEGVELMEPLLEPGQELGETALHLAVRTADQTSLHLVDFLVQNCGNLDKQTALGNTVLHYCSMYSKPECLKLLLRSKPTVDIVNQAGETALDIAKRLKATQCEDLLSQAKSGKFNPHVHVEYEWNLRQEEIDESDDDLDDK

This test addresses Arf-GAP with SH3 domain, ANK repeat and PH domain-containing protein 1 (Homo sapiens) (UniProt Q9ULH1). Briefly: inhibitors of human ASAP1 ArfGAP activity, primary screen, biochemical, fluorescence polarization (AID 624377).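 Further: 0% = vehicle with enzyme and substrate and 100% = no enzyme.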 Conditions: ASAP1-stimulated ARF1 GTP hydrolysis, GDP FP detection; at 16.5 µM; active compounds read high. (In general: Fluorescence polarisation rises when a labelled molecule tumbles more slowly, as on binding a larger partner.)
On to `COc1ccc(CNS(=O)(=O)c2cc(Br)ccc2Br)cc1`, for which the inhibition is -8.38%. The result for `Cc1[nH]nc2c1C(c1ccc(Br)cc1)NC2=O` (stereo not given) reads 13.4%; that for `COC(=O)C1=C(C)N(Cc2ccccc2C(F)(F)F)C(=NCC2CC2)NC1c1cccc(Cl)c1` (stereo not given), 17.5%; that for `O=C(O)c1cccnc1Sc1ncnc2sc3c(c12)CCC3`, 8.49%. Consider `COc1ccc(NC(=O)CSc2nnnn2-c2cccc(OC)c2)cc1`, for which the inhibition is 3.21%. For `C=CC[C@]12C[C@@]3(O[C@H](c4ccc(C(F)(F)F)cc4)N=C3C[C@H](c3ccc(OC)cc3)[C@H]1C)N(C1CCN(Cc3ccccc3)CC1)C2=O`, the inhibition was 5.12%.

As for `Nc1ncnc2c1ncn2C1OC(CO)CC1O` (stereo not given), the inhibition was 3.34%.

Take `O=C1C(Cl)=C(Oc2ccccc2)C(=O)c2ccccc21`: the inhibition was -0.42%. The result for `C[C@H]1CN([C@@H](C)CO)C(=O)CCCn2nncc2CO[C@@H]1CN(C)C(=O)Nc1ccc(N2CCN(C)CC2)cc1` reads 6.23%; that for `COc1ccc(/C=N/Nc2ncnc3sc4c(c23)CCCC4)cc1O`, 27.3% (active); that for `COc1ccccc1-c1ccc([C@@H]2C[C@H]3[C@H](CON3C)CN2S(=O)(=O)c2cc(Cl)cc(Cl)c2)cc1`, -15.3%. For `CC(=O)Nc1cc(-c2ccc(N3CCN(C)CC3)cc2)cn2c(-c3ccc(F)cc3)cnc12`, the inhibition is 24.7% (active). On to `Cc1cc(NCCc2c[nH]c3ccccc23)ccc1Oc1cccnc1`, for which the inhibition is 6.6%.

Regarding `COC(=O)[C@]12C[C@H](CC(=O)NCCc3ccccc3OC)C(=O)N(Cc3ccccc3)C1=C[C@H](C(C)C)O[C@@H]2C1CC1`, the inhibition was -3.14%. Next, `CCN1CCCC1CNC(=O)c1ccc2c(c1)NC(=O)/C(=C\c1ccccc1F)S2` (stereo not given): -12.3%; `CCCCOCC1CN(CCCC)S(=O)(=O)c2c(Oc3ccc(F)cc3)cccc2O1` (stereo not given): -4.17%; `O=C(C(=O)N1CCC(CNC(=O)c2cccnc2Cl)CC1)c1cccs1`: 0.64%. The result for `COc1cccc(NC(=O)N(C)C[C@@H]2OCc3cn(nn3)CCCC(=O)N([C@@H](C)CO)C[C@H]2C)c1` reads -14.2%; that for `COc1cccc(CNC(=O)[C@H]2CCCN2C(=O)[C@H]2CCCN2C(=O)c2cc(F)cc(F)c2)c1`, 6.55%; that for `O=C(C(=O)N1CCC(CNS(=O)(=O)Cc2ccccc2)CC1)c1cc2ccccc2o1`, -10.9%.

The record behind these values is PubChem BioAssay AID624377 (The Scripps Research Institute Molecular Screening Center, 2012).
